PubChem BioAssay (NCI)
The panel holds about 79,000 compounds, 15% with a hit somewhere; the sample as a whole holds those more often. Calls of active or inactive are those of the source. Rule as the data show it: active = growth inhibition above about 70%; inactive = the rest.

Experiments:
[1] = NCI Yeast Anticancer Drug Screen. Data for the rad52 strain (AID 147);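 also: 0% = growth of vehicle-treated control cultures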; conditions: S. cerevisiae rad52 mutant growth inhibition, active compounds read high
Outline: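 Read-out: growth inhibition versus vehicle-treated controls. Cells were a DNA repair-deficient yeast strain treated with compounds.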

[2] = NCI Yeast Anticancer Drug Screen. Data for the rad50EPP+ strain (AID 151);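 also: 0% = growth of vehicle-treated control cultures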; conditions: S. cerevisiae rad50 mutant strain, active compounds read high
Outline: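 Growth inhibition read against vehicle controls in rad50EPP+ yeast, a strain altered in DNA damage repair, after compound exposure.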

[3] = NCI Yeast Anticancer Drug Screen. Data for the mgt1 strain (AID 153); conditions: S. cerevisiae mgt1 mutant growth inhibition, active compounds read high
Outline: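 mgt1 yeast grown with test compound; read-out is growth inhibition versus vehicle-treated cultures.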

[4] = NCI Yeast Anticancer Drug Screen. Data for the rad50 strain (AID 155);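 also: 0% = growth of vehicle-only cultures of the same strain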; conditions: S. cerevisiae rad50 strain growth inhibition, active compounds read high
Outline: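 A DNA repair-deficient yeast mutant serves as the test organism; compound-induced growth inhibition is calculated against vehicle-treated cells.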

[5] = NCI Yeast Anticancer Drug Screen. Data for the mec2-1 strain (AID 157); conditions: S. cerevisiae mec2-1 strain, active compounds read high
Outline: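 Yeast mec2-1 mutant treated with compound. Readout: growth inhibition vs vehicle controls.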

[6] = NCI Yeast Anticancer Drug Screen. Data for the rad14 strain (AID 159);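 also: 0% = growth of vehicle-treated control cultures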; conditions: S. cerevisiae rad14 strain growth inhibition, active compounds read high
Outline: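 Vehicle-treated cultures served as the baseline for growth inhibition of a DNA repair-mutant yeast strain exposed to each compound.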

[7] = NCI Yeast Anticancer Drug Screen. Data for the sgs1 mgt1 strain (AID 161);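 also: 0% = growth of cultures given vehicle only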; conditions: S. cerevisiae sgs1 mgt1 strain, active compounds read high
Outline: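 Inhibition of yeast growth, normalised to vehicle-treated controls, is reported for a strain bearing genetic alterations in DNA damage repair.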

[8] = NCI Yeast Anticancer Drug Screen. Data for the CLN2oe strain (AID 163);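 also: 0% = growth of vehicle-only control cultures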; conditions: S. cerevisiae CLN2oe strain, active compounds read high
Outline: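 Read-out: yeast growth inhibition, expressed relative to vehicle-only controls. The strain bears an engineered cell-cycle alteration.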

[9] = NCI Yeast Anticancer Drug Screen. Data for the cln2 rad14 strain (AID 165);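 also: 0% = growth equal to vehicle treated cultures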; conditions: S. cerevisiae cln2 rad14 strain, active compounds read high
Outline: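 cln2 rad14 yeast strain; compound exposure; growth inhibition read vs vehicle controls.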

[10] = NCI Yeast Anticancer Drug Screen. Data for the bub3 strain (AID 167); conditions: S. cerevisiae bub3 mutant strain, active compounds read high
Outline: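 Inhibition values come from growth of compound-treated mutant yeast normalised to vehicle-treated controls.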

[11] = NCI Yeast Anticancer Drug Screen. Data for the mlh1 strain (AID 171);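 also: 0% = growth of vehicle-treated control cultures of the same strain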; conditions: S. cerevisiae mlh1 strain growth inhibition, active compounds read high
Outline: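 Read-out: growth inhibition versus vehicle controls. Strain: engineered yeast with a defined DNA repair or cell cycle defect, compound-treated.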

[12] = NCI Yeast Anticancer Drug Screen. Data for the mlh1 rad18 strain (AID 175); conditions: S. cerevisiae mlh1 rad18 strain growth inhibition, active compounds read high
Outline: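 Yeast w/ defined DNA-repair lesions; compound exposure; growth vs vehicle controls → % inhibition.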

[13] = NCI Yeast Anticancer Drug Screen. Data for the rad18 strain (AID 177); conditions: S. cerevisiae rad18 mutant growth inhibition, active compounds read high
Outline: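 Readout: growth inhibition vs vehicle controls. Cells: genetically altered yeast strain, DNA repair defect.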

[14] = NCI Yeast Anticancer Drug Screen. Data for the wt1 strain (AID 149);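 also: 0% = growth of vehicle-treated wt1 cultures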; conditions: S. cerevisiae wt1 strain (SPY 50644) growth inhibition, active compounds read high
Outline: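 Vehicle-normalised growth inhibition; strain wt1; compound exposure.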

[15] = NCI Yeast Anticancer Drug Screen. Data for the wt2 strain (AID 169);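 also: 0% = growth of vehicle-treated yeast cultures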; conditions: S. cerevisiae wt2 strain growth inhibition, active compounds read high
Outline: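 Read-out: growth inhibition versus vehicle-treated control cultures after compound exposure of the yeast strain.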

[16] = NCI Yeast Anticancer Drug Screen. Data for the sgs1 strain (AID 173);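 also: 0% = growth of vehicle-only control cultures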; conditions: S. cerevisiae sgs1 mutant, active compounds read high
Outline: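 Read-out: yeast growth inhibition relative to vehicle controls, following compound exposure of a strain with a defined DNA repair/cell cycle alteration.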

[17] = at 5.0 µM (retest, dose inferred, filed as 0.5)
[18] = at 50.0 µM (retest, dose inferred, filed as 5.0)

Measured: growth inhibition

C=COC(=O)N[C@H]1CCc2cc(OC)c(OC)c(OC)c2-c2ccc(SC)c(=O)cc21
active: [1]; at 100.0 µM 75% | [4]; at 100.0 µM 88% | [5]; at 100.0 µM 73% | [6]; at 100.0 µM 93% | [8]; at 100.0 µM 80% | [11]; at 100.0 µM 84% | [13]; at 100.0 µM 75%
inactive: [1]; at 1.2 µM -2% | [1]; at 3.7 µM 1% | [1]; at 11.0 µM 6% | [1]; at 33.0 µM 14% | [2]; at 1.2 µM -8% | [2]; at 3.7 µM -2% | [2]; at 11.0 µM -3% | [2]; at 33.0 µM -6% | [2]; at 100.0 µM -2% | [3]; at 1.2 µM -5% | [3]; at 3.7 µM -8% | [3]; at 11.0 µM -4% | [3]; at 33.0 µM 13% | [3]; at 100.0 µM 64% | [4]; at 1.2 µM 1% | [4]; at 3.7 µM 4% | [4]; [17] -6% | [4]; at 11.0 µM 10% | [4]; at 33.0 µM 20% | [4]; [18] 34% | [4]; at 50.0 µM 38.5% | [5]; at 1.2 µM -5% | [5]; at 3.7 µM -4% | [5]; [17] -9% | [5]; at 11.0 µM -5% | [5]; at 33.0 µM 2% | [5]; [18] 41% | [5]; at 50.0 µM 30.9% | [6]; at 1.2 µM -1% | [6]; at 3.7 µM -1% | [6]; at 11.0 µM 6% | [6]; at 33.0 µM 19% | [7]; [17] -9% | [7]; [18] 42% | [7]; at 50.0 µM 38% | [8]; at 1.2 µM -4% | [8]; at 3.7 µM -2% | [8]; at 11.0 µM -12% | [8]; at 33.0 µM -10% | [9]; [17] 3% | [9]; [18] 6% | [9]; at 50.0 µM 20.4% | [10]; at 1.2 µM -3% | [10]; at 3.7 µM -6% | [10]; [17] -3% | [10]; at 11.0 µM -6% | [10]; at 33.0 µM 4% | [10]; [18] 67% | [10]; at 50.0 µM 34.2% | [10]; at 100.0 µM 58% | [11]; at 1.2 µM 1% | [11]; at 3.7 µM -1% | [11]; at 11.0 µM 0% | [11]; at 33.0 µM 12% | [12]; [17] -8% | [12]; [18] 30% | [12]; at 50.0 µM 29.1% | [13]; at 1.2 µM -2% | [13]; at 3.7 µM 0% | [13]; at 11.0 µM 3% | [13]; at 33.0 µM 13%

O=C1CC(C(O)(C(F)(F)F)C(F)(F)Cl)CCC1C(O)(C(F)(F)F)C(F)(F)Cl (stereo unspecified)
inactive: [1]; at 1.2 µM 54% | [1]; at 3.7 µM 46% | [14]; at 1.2 µM 32% | [14]; at 3.7 µM 44% | [14]; at 11.0 µM 68% | [3]; at 1.2 µM 60% | [3]; at 3.7 µM 65% | [4]; at 1.2 µM 45% | [4]; at 3.7 µM 33% | [4]; [17] 29% | [4]; at 11.0 µM 57% | [5]; at 1.2 µM 67% | [5]; at 3.7 µM 56% | [5]; [17] 35% | [6]; at 1.2 µM 66% | [6]; at 3.7 µM 50% | [7]; [17] 49% | [9]; [17] 44% | [10]; at 1.2 µM 60% | [10]; at 3.7 µM 45% | [10]; [17] 2% | [15]; at 1.2 µM 51% | [15]; at 3.7 µM 55% | [11]; at 1.2 µM 52% | [11]; at 3.7 µM 46% | [11]; at 11.0 µM 67% | [16]; at 1.2 µM 61% | [16]; at 3.7 µM 62% | [12]; [17] 42% | [13]; at 1.2 µM 42% | [13]; at 3.7 µM 45%
active: [1]; at 11.0 µM 72% | [1]; at 33.0 µM 93% | [1]; at 100.0 µM 97% | [14]; at 33.0 µM 91% | [14]; at 100.0 µM 97% | [3]; at 11.0 µM 87% | [3]; at 33.0 µM 94% | [3]; at 100.0 µM 97% | [4]; at 33.0 µM 91% | [4]; [18] 96% | [4]; at 50.0 µM 99.1% | [4]; at 100.0 µM 97% | [5]; at 11.0 µM 84% | [5]; at 33.0 µM 96% | [5]; [18] 96% | [5]; at 50.0 µM 99.5% | [5]; at 100.0 µM 98% | [6]; at 11.0 µM 85% | [6]; at 33.0 µM 97% | [6]; at 100.0 µM 99% | [7]; [18] 96% | [7]; at 50.0 µM 99.5% | [8]; at 1.2 µM 75% | [8]; at 3.7 µM 77% | [8]; at 11.0 µM 89% | [8]; at 33.0 µM 95% | [8]; at 100.0 µM 95% | [9]; [18] 96% | [9]; at 50.0 µM 99.2% | [10]; at 11.0 µM 76% | [10]; at 33.0 µM 95% | [10]; [18] 97% | [10]; at 50.0 µM 99.4% | [10]; at 100.0 µM 97% | [15]; at 11.0 µM 84% | [15]; at 33.0 µM 93% | [15]; at 100.0 µM 98% | [11]; at 33.0 µM 92% | [11]; at 100.0 µM 98% | [16]; at 11.0 µM 80% | [16]; at 33.0 µM 96% | [16]; at 100.0 µM 98% | [12]; [18] 97% | [12]; at 50.0 µM 99% | [13]; at 11.0 µM 76% | [13]; at 33.0 µM 94% | [13]; at 100.0 µM 97%
